The source of these data is article PMC7862700, “An all-to-all approach to the identification of sequence-specific readers for epigenetic DNA modifications on cytosine”.

Experiment in all cases: DAPPL (digital affinity profiling via proximity ligation, sequencing); 10 mM Tris-HCl pH 7.5, 50 mM NaCl, 1 mM DTT, 4% glycerol, room temperature, 30 min; GST-TFs on glutathione beads, 16-mer random dsDNA library, 0.1% formaldehyde crosslink after washing; high values mean tight binding
What all share (conditions): protein: recombinant; tags: N-terminal GST; dsDNA, one strand shown

One assay has as its target T1, ERF (Homo sapiens, UniProt P50548 1-548).
T1 sequence: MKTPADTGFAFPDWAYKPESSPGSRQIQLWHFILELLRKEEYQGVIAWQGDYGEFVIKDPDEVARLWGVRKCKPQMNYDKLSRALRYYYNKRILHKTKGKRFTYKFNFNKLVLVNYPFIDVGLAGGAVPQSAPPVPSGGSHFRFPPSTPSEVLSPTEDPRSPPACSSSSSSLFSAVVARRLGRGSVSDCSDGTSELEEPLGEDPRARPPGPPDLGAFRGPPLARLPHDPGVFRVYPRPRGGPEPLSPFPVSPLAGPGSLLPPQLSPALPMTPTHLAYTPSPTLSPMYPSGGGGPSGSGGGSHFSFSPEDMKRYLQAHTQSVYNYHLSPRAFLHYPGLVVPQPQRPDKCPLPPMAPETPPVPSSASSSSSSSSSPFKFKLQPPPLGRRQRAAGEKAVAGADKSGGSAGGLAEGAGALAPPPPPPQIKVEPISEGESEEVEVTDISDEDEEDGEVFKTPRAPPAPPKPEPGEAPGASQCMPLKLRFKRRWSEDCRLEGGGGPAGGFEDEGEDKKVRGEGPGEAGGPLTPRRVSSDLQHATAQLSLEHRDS
The essentials:
(§1)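 Human transcription factors carrying a GST fusion were produced in yeast, bound to glutathione beads, tagged with DNA barcodes and pooled together with a tag-only sample. Each pool was held with 200 nmole of a random double-stranded 16-mer DNA library in Tris/NaCl/DTT/glycerol buffer for 30 min at room temperature, then washed, crosslinked in 0.1% formaldehyde, proximity-ligated with BsaI/T4 ligase (1 h, 37 °C), PCR-amplified and sequenced on an Illumina NextSeq500. Binding signal is the read frequency of each hexamer for a given factor divided by its frequency in the tag-only sample.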

The next assay concerns the target T2, ETV3L (Homo sapiens, UniProt Q6ZN32 1-361).
T2 sequence: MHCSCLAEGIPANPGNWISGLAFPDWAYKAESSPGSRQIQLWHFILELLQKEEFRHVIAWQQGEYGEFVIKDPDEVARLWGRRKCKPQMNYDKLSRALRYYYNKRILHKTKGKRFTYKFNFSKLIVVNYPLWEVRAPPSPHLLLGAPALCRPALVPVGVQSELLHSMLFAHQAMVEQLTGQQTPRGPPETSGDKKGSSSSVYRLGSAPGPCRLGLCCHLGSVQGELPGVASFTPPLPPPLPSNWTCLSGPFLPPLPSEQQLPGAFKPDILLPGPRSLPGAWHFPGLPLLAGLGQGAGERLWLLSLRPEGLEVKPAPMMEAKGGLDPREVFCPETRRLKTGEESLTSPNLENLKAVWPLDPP
Put shortly: as §1

A further assay deals with T3, ETS2 (Homo sapiens, UniProt P15036 1-469).
T3 sequence: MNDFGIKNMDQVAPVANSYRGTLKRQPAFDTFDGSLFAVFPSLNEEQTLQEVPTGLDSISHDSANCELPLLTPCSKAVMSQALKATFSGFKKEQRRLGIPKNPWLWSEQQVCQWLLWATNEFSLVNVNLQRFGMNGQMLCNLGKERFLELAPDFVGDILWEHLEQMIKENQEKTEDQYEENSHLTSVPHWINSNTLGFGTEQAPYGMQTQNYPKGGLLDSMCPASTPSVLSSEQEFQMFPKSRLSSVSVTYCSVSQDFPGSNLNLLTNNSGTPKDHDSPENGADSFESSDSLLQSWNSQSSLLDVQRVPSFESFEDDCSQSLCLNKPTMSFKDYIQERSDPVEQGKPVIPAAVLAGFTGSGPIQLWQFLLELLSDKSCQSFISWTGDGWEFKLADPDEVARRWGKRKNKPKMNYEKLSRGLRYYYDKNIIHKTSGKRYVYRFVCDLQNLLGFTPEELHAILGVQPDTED
The essentials: as §1

The next assay addresses T4, SPDEF (Homo sapiens, UniProt O95238 1-335).
T4 sequence: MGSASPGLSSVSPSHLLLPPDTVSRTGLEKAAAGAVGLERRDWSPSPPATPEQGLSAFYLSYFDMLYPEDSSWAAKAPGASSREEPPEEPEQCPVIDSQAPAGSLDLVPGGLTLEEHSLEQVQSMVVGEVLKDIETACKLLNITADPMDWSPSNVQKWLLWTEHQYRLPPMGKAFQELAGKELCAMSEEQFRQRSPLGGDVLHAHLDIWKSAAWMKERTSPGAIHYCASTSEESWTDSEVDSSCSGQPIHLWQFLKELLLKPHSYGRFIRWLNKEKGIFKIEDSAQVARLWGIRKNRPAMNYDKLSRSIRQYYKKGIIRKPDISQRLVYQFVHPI
Put shortly:
as §1

In another assay the target is T5, ETV7 (Homo sapiens, UniProt Q9Y603 1-341).
T5 sequence: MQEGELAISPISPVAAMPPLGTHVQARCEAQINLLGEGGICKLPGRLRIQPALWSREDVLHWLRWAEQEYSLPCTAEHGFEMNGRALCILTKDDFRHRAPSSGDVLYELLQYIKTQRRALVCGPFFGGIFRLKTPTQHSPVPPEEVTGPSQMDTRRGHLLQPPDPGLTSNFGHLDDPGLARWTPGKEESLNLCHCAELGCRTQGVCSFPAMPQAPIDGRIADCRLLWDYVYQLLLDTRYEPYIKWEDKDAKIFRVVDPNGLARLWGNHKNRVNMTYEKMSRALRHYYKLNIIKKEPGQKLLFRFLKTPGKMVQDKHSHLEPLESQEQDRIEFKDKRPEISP
Put shortly: as §1

For a further assay, the target named is T6, ELF5 (Homo sapiens, UniProt Q9UKW6-2 1-255).
T6 sequence: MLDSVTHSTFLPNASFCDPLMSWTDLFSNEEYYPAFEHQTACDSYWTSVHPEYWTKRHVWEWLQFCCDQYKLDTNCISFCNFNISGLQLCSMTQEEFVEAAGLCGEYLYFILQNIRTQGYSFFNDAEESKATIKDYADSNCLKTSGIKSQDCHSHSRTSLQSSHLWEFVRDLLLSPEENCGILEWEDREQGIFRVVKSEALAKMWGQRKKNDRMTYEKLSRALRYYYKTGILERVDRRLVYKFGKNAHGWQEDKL
The essentials: as §1

A further assay deals with T7, ETV3 (Homo sapiens, UniProt P41162-2 1-143).
T7 sequence: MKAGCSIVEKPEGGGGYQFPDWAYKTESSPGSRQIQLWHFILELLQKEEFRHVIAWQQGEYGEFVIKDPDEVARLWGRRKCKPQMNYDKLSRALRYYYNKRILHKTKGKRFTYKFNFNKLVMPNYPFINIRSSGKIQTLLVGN
The essentials:
as §1

The target in the next assay is ETV6 (Homo sapiens, UniProt P41212 1-452). The essentials:
as §1

ETV6, sequence (P41212 whole entry): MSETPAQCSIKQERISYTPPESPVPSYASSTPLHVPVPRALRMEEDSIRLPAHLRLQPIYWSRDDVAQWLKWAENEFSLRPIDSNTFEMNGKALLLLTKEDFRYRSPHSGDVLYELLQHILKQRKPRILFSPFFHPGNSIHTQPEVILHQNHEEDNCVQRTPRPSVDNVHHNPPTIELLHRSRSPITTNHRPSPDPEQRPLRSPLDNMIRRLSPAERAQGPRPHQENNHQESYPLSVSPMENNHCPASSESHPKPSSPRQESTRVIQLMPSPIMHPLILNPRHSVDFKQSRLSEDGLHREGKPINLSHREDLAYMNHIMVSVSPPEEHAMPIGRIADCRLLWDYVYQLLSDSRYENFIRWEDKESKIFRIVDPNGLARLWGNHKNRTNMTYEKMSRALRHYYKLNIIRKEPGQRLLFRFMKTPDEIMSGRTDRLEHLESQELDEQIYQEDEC

In the case of TTGATC, the binding signal with ERF is 1.23 fold enrichment (6-mer frequency, TF over GST control); with ETV3L, 1.2 fold enrichment (6-mer frequency, TF over GST control); with ETS2, 1.1 fold enrichment (6-mer frequency, TF over GST control); with SPDEF, 1.24 fold enrichment (6-mer frequency, TF over GST control); in the assay with ETV7, 1.08 fold enrichment (6-mer frequency, TF over GST control); with ELF5, 1.21 fold enrichment (6-mer frequency, TF over GST control). Moreover, the binding signal with ETV3 is 1.26 fold enrichment (6-mer frequency, TF over GST control); with ETV6 it was 1.09 fold enrichment (6-mer frequency, TF over GST control).
In the case of AACTAT, the binding signal with ERF was 1.17 fold enrichment (6-mer frequency, TF over GST control); in the assay with ETV3L, 1.28 fold enrichment (6-mer frequency, TF over GST control); with ETS2, 1.45 fold enrichment (6-mer frequency, TF over GST control); with SPDEF, 1.42 fold enrichment (6-mer frequency, TF over GST control); with ETV7, 1.38 fold enrichment (6-mer frequency, TF over GST control); with ELF5, 1.45 fold enrichment (6-mer frequency, TF over GST control). For the same sequence, the binding signal is 1.28 fold enrichment (6-mer frequency, TF over GST control) with ETV3 and 1.33 fold enrichment (6-mer frequency, TF over GST control) with ETV6.
As for TCCTCT, the binding signal in the assay with ERF was 1.68 fold enrichment (6-mer frequency, TF over GST control); with ETV3L, 1.74 fold enrichment (6-mer frequency, TF over GST control); in the assay with ETS2 it was 1.67 fold enrichment (6-mer frequency, TF over GST control); in the assay with SPDEF, 1.58 fold enrichment (6-mer frequency, TF over GST control); with ETV7 it was 1.67 fold enrichment (6-mer frequency, TF over GST control); with ELF5, 2.15 fold enrichment (6-mer frequency, TF over GST control). For the same sequence, the binding signal with ETV3 is 1.63 fold enrichment (6-mer frequency, TF over GST control); with ETV6, 1.64 fold enrichment (6-mer frequency, TF over GST control).
For the sequence CTGGGT, the binding signal was 1.07 fold enrichment (6-mer frequency, TF over GST control) in the assay with ERF; 1.18 fold enrichment (6-mer frequency, TF over GST control) with ETV3L; 1.09 fold enrichment (6-mer frequency, TF over GST control) in the assay with ETS2; 1.08 fold enrichment (6-mer frequency, TF over GST control) with SPDEF; 1.1 fold enrichment (6-mer frequency, TF over GST control) in the assay with ETV7; 1.07 fold enrichment (6-mer frequency, TF over GST control) with ELF5. Moreover, the binding signal was 1.07 fold enrichment (6-mer frequency, TF over GST control) with ETV3 and 1.09 fold enrichment (6-mer frequency, TF over GST control) with ETV6.
CCCAAC: the binding signal with ERF was 1.24 fold enrichment (6-mer frequency, TF over GST control); in the assay with ETV3L, 1.13 fold enrichment (6-mer frequency, TF over GST control); in the assay with ETS2 it was 1.13 fold enrichment (6-mer frequency, TF over GST control); with SPDEF it was 1.19 fold enrichment (6-mer frequency, TF over GST control); with ETV7, 1.06 fold enrichment (6-mer frequency, TF over GST control); with ELF5, 1.12 fold enrichment (6-mer frequency, TF over GST control). In addition, the binding signal in the assay with ETV3 is 1.05 fold enrichment (6-mer frequency, TF over GST control); with ETV6, 1.17 fold enrichment (6-mer frequency, TF over GST control).
In the case of AAAGGT, the binding signal with ERF was 1.07 fold enrichment (6-mer frequency, TF over GST control); with ETV3L it was 1.03 fold enrichment (6-mer frequency, TF over GST control); in the assay with ETS2, 1.04 fold enrichment (6-mer frequency, TF over GST control); with SPDEF, 1.11 fold enrichment (6-mer frequency, TF over GST control); in the assay with ETV7 it was 1.07 fold enrichment (6-mer frequency, TF over GST control); in the assay with ELF5 it was 1.01 fold enrichment (6-mer frequency, TF over GST control). In addition, the binding signal in the assay with ETV3 was 1.05 fold enrichment (6-mer frequency, TF over GST control); with ETV6, 1.11 fold enrichment (6-mer frequency, TF over GST control).
As for AAGGAA, the binding signal in the assay with ERF is 1.23 fold enrichment (6-mer frequency, TF over GST control); with ETV3L, 1.3 fold enrichment (6-mer frequency, TF over GST control); in the assay with ETS2, 1.34 fold enrichment (6-mer frequency, TF over GST control); in the assay with SPDEF, 1.22 fold enrichment (6-mer frequency, TF over GST control); with ETV7, 1.28 fold enrichment (6-mer frequency, TF over GST control); with ELF5 it was 2.15 fold enrichment (6-mer frequency, TF over GST control). Also, the binding signal was 1.37 fold enrichment (6-mer frequency, TF over GST control) in the assay with ETV3 and 1.41 fold enrichment (6-mer frequency, TF over GST control) in the assay with ETV6.
On to TCGTTC, for which the binding signal with ERF is 1.36 fold enrichment (6-mer frequency, TF over GST control); with ETV3L, 1.25 fold enrichment (6-mer frequency, TF over GST control); with ETS2 it was 1.2 fold enrichment (6-mer frequency, TF over GST control); with SPDEF, 1.3 fold enrichment (6-mer frequency, TF over GST control); in the assay with ETV7, 1.15 fold enrichment (6-mer frequency, TF over GST control); in the assay with ELF5 it was 1.27 fold enrichment (6-mer frequency, TF over GST control). For the same sequence, the binding signal was 1.26 fold enrichment (6-mer frequency, TF over GST control) with ETV3 and 1.29 fold enrichment (6-mer frequency, TF over GST control) in the assay with ETV6.
